Data on seven compounds can be found in PubChem BioAssay (NCATS).

Unmarked numbers belong to inactive results. Records with an inconclusive call do not appear. Calls of active or inactive are those of the source. Unless noted, calls follow the shape of the dose curve; as a rule, active = well fitted curve in the direction sought with a large enough effect; inconclusive = small, poorly fitted or top-dose-only effect, or another doubt; inactive = no such curve, though single readings can be large; an effect the other way counts as inactive or inconclusive.

Assay [1] deals with Lysosomal acid glucosylceramidase (Homo sapiens) (UniProt P04062). Description: Glucocerebrosidase-p2 (AID 348; in the data active = potency below about 10 µM; also: potency is read from the fitted curve at half-maximal effect). The settings on record: purified GBA, blue fluorogenic substrate, 40 min. The method in brief:
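Normal human glucocerebrosidase (0.2 nM) with blue fluorogenic substrate (80 uM final) in citrate/phosphate pH 5.9 with 10mM sodium taurocholate, 0.01% tween-20; 40 min RT, NaOH/glycine stop; fluorescence Ex 365/Em 440; AC50 from a titration from 0.6 nM upwards.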

Assay [2] is described as follows: AP1 Signaling Pathway (AID 357; active = well fitted curve in either direction with a large enough effect, not every such curve was filed as active;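 also: ME-180 reporter cells stimulated with EGF at its EC50 level; % is scaled to controls: 0 for no effect and ±100 for the full control effect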). The settings on record: ME-180 AP-1-bla reporter, EGF-induced, beta-lactamase ratio, 5 h; at 7.69 µM (top of the series) unless noted. The method in brief:
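First, ME-180 AP-1-bla cells were cultured overnight at 37 °C in low-serum Opti-MEM. Next, titrated compounds with EC50 EGF were incubated 5 hours. Finally, CCF4 was added for 2.5 hours and the 460/530 nm ratio recorded.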

Assay [3] in a line: NFAT Signaling Pathway (AID 444; active = well fitted curve in either direction with a large enough effect, not every such curve was filed as active;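 also: carbachol stimulus at about its EC50 of 1 µM final; % is scaled to controls: 0 for no effect and ±100 for the full control effect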). The settings on record: Jurkat NFAT-bla M1, carbachol, beta-lactamase ratio, 5 h; at 7.69 µM (top of the series) unless noted. The method in brief: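 Read-out: CCF4 FRET ratio (460 nm/530 nm) after 1 h RT dye loading, used for %activity and AC50 from titration series. Cells: Jurkat NFAT-β-lactamase/M1 line, treated with compound plus 1 uM carbachol for 5 h, 37 °C.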

Assay [4] can be described thus: Stat Signaling Pathway (AID 446; active = well fitted curve in either direction with a large enough effect, not every such curve was filed as active;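 also: ME-180 cervical cancer cells given 40 pM IL-6 alongside compound; SIE-controlled beta-lactamase reporter measured as 460/530 nm FRET emission ratio; % is scaled to controls: 0 for no effect and ±100 for the full control effect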). The following applies: ME-180 (cervical carcinoma) SIE beta-lactamase reporter, IL-6 stimulated, 5 h; at 7.69 µM (top of the series) unless noted. In a few lines: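 Normalization used AC90 stimulation (300 pM IL-6) and AC90 inhibition (125 nM pan-JAK inhibitor at 40 pM IL-6). The underlying signal is SIE-driven beta-lactamase in ME-180 cells after 5 h IL-6 exposure with compound.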

In assay [5] the target is Glucocorticoid receptor (Homo sapiens) (UniProt P04150). Kind of assay: GR-GFP Redistribution (AID 450;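 active = compounds whose dose series gives a full or clear partial fitted curve of increased nuclear translocation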; also: potency is read from the fitted curve at half-maximal effect). The following applies: U2OS GR-GFP nuclear translocation, laser cytometry, 2 h.
Assay [6] shares this target. Kind of assay: GR-EFC Redistribution (AID 451; calls by dose curve; also: potency is read from the fitted curve at half-maximal effect). The settings on record: CHO-K1 GR-EFC translocation, beta-gal luminescence, 2 h. In a few lines: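 Translocation of GR-ED fusion to nuclear EA restores b-gal, read by luminescence after 1 h room-temperature detection. Engineered CHO-K1 biosensor cells, 1,000/well, exposed 2 h at 37 C to titrations up to 46 uM final.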
The target in assay [7] is Mitogen-activated protein kinase 10 (Mus musculus) (UniProt Q61831). Description: JNK3 AlphaScreen Assay (AID 530; active = well fitted curve in either direction with a large enough effect, not every such curve was filed as active;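 also: kinase came from lysate of stimulated human HepG2 cells; signal reports phosphorylation of biotinylated GST-cJun 1-79 at Ser73 with 10 µM ATP; % is scaled to controls: 0 for no effect and ±100 for the full control effect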). The settings on record: JNK3 lysate, c-Jun phosphorylation; series mostly up to 57.1 µM. In a few lines:
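Kinase buffer: 20 mM Tris-HCl pH 7.6, 10 mM MgCl2, 1 mM DTT, 0.1 mM Na3VO4, 0.01% Tween-20; ATP 10 uM. Substrate biotin-GST-cJun(1-79), enzyme from activated HepG2 lysates. Detection by Ser73 phospho-antibody AlphaScreen.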

Assay [8] has as its target Dual specificity protein kinase CLK4 (Homo sapiens) (UniProt Q9HAZ1). Description: qHTS Assay for Inhibitors of CDC-like Kinase 4 (Kinase-Glo Assay) (AID 1770). Also: % is scaled to controls: 0 for no effect and ±100 for the full control effect; nearly all actives have a fitted effect of over 65% in size. The settings on record: recombinant Clk4, Kinase-Glo ATP depletion luminescence; series mostly up to 66.7 µM. In a few lines:
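Clk4 25 nM, RS peptide 100 uM, ATP 1 uM, pH 7.5 Tris, 10 mM MgCl2, 2.5 mM DTT; 4.5 h RT; ATP depletion read by Kinase-Glo luminescence.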

For assay [9] the target is unchanged. Description: qHTS Assay for Inhibitors of CDC-like Kinase 4 (ADP-Glo Assay) (AID 1771). Also: % is scaled to controls: 0 for no effect and ±100 for the full control effect; nearly all actives have a fitted effect of over 70% in size. The settings on record: recombinant CLK4, ADP-Glo luminescence; series mostly up to 80 µM. The method in brief:
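25 nM Clk4, 100 uM RS peptide, 1 uM ATP (final); 2 mM MgCl2, 0.5 mM EGTA, 2.5 mM DTT, 0.01% Triton X-100; 1 hr RT. ADP-Glo readout: ATP depletion 45 min, conversion/luciferase 30 min, luminescence.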

For assay [10] the target is unchanged. Description: qHTS Assay for Inhibitors of CDC-like Kinase 4 (ADP-FP Assay) (AID 1795).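 Also: recombinant human CLK4 phosphorylating RS repeat peptide at 1 µM ATP; % is scaled to controls: 0 for no effect and ±100 for the full control effect; nearly all actives have a fitted effect of over 60% in size.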 The settings on record: Transcreener ADP fluorescence polarization; series mostly up to 50 µM. The method in brief: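 Kinase activity was followed as ADP output, converted from fluorescence polarization with a calibration curve. Reactions ran one hour at low ATP (1 uM) with RS peptide substrate.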

The target of assay [11] is Ubiquitin carboxyl-terminal hydrolase 1 (Homo sapiens) (UniProt O94782). Kind of assay: Inhibitors of USP1/UAF1: Pilot qHTS (AID 504865).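 Also: rhodamine fluorescence freed from ubiquitin-rhodamine substrate followed over time; top concentration of the series differs between compounds; % is scaled to controls: 0 for no effect and ±100 for the full control effect; nearly all actives have a fitted effect of over 35% in size.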 The settings on record: purified USP1/UAF1, Ub-rhodamine cleavage fluorescence; series mostly up to 54.9 µM. The method in brief: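 Enzyme-free wells gave the negative control, while test wells held 1nM USP1/UAF1 preincubated with compound for 15 min at room temperature. Ub-Rho at 150nM final started the reaction, and fluorescence at 480/540 nm was recorded kinetically.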

Assay [12] is described as follows: Primary qHTS for small molecule stabilizers of the endoplasmic reticulum resident proteome: Secreted ER Calcium Modulated Protein (SERCaMP) assay (AID 1508630). Also: % is scaled to controls: 0 for no effect and ±100 for the full control effect. The following applies: SH-SY5Y GLuc-SERCaMP (Gaussia luciferase released on ER calcium loss) secretion, thapsigargin, luminescence; series mostly up to 38.4 µM. In a few lines: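 The SH-SY5Y reporter protocol was run at 3 concentrations up to 38.3 uM (primary) or 11 concentrations (follow-up): 16 h compound, 100 nM thapsigargin for 4 h, then extracellular luciferase luminescence.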

The target in assay [13] is 3',5'-cyclic-AMP phosphodiesterase 4B (Homo sapiens) (UniProt Q07343). Description: qHTS Assay for Inhibitors of PDE-IV (AID 607; active = well fitted activation curve with a large enough effect in the main read-out, with a control signal flat, not every such curve was filed as active; also: % of control where 0% means no effect). The settings on record: HEK293 ACTOne CNG channel cells, membrane potential fluorescence; series mostly up to 22.9 µM. The method in brief:
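HEK293 ACTOne cells with CNG channel (1000/well), endogenous PDE4; membrane potential dye, compounds up to 22.9 uM final. Fluorescence Ex 535/Em 590; RO 20-1724 (100 uM final) as reference.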

In assay [14] the target is Cytochrome P450 1A2 (Homo sapiens) (UniProt P05177). Kind of assay: p450-cyp1a2 (AID 410; calls by dose curve; also: potency is read from the fitted curve at half-maximal effect). The settings on record: recombinant CYP1A2, luciferin-ME demethylation, luminescence; series mostly up to 57 µM. The method in brief:
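20nM CYP1A2, 100uM Luciferin-ME (=Km), 100mM KPO4; cpd 10 min RT; +NADPH regen, 60 min RT; stop/detect 20 min; luminescence. Normalized to furafylline 57 uM = full inhibition.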

Assay [15] deals with Cytochrome P450 3A4 (Homo sapiens) (UniProt P08684). Description: qHTS Assay for Inhibitors and Substrates of Cytochrome P450 3A4 (AID 884). Also: potency is read from the fitted curve at half-maximal effect; nearly all actives have a fitted effect of over 50% in size. The following applies: recombinant CYP3A4, Luciferin-PPXE luminescence; series mostly up to 57.1 µM. The method in brief:
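Luminescent readout of luciferin produced by CYP3A4 (20 nM) dealkylation of Luciferin-PPXE, 25 uM (its KM). NADPH-driven reaction ran 60 min at RT after 10 min compound preincubation; data scaled to 57 uM ketoconazole as 100% inhibition.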

The target is the same in assay [16]. Kind of assay: qHTS Assay for Activators of Cytochrome P450 3A4 (AID 885). Also: nearly all actives have a fitted effect of over 65% in size. The settings on record: recombinant CYP3A4, Luciferin-PPXE luminescence, 60 min; series mostly up to 57.1 µM. In a few lines:
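Human CYP3A4 dealkylates Luciferin-PPXE to luciferin, which luciferase detection converts to light. Substrate was at its KM (25uM), buffer 200mM KPO4, reaction 60 min at RT.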

Sequence of Ubiquitin carboxyl-terminal hydrolase 1 (Homo sapiens) (O94782 whole entry, looked up): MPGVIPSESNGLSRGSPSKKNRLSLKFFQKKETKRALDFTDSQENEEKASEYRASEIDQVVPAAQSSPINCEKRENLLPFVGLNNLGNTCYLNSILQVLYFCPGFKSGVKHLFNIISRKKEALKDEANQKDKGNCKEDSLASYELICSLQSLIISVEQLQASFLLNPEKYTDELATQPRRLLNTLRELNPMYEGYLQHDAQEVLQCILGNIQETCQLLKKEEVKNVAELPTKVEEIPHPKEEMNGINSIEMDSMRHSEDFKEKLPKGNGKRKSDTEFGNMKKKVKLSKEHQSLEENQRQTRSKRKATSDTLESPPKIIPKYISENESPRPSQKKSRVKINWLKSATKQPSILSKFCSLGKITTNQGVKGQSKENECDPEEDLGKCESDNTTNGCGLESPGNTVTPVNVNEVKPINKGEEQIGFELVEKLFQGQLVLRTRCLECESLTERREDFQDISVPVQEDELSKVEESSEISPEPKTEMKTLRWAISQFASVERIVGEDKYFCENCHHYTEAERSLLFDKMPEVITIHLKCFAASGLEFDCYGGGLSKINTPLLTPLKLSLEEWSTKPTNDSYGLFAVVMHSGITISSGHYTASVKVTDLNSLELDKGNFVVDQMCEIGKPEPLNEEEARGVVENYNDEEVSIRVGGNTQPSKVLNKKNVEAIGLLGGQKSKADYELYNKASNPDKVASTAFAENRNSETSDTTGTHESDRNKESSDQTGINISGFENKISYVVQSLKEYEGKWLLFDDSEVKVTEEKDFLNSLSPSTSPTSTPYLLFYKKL
Sequence of Lysosomal acid glucosylceramidase (Homo sapiens) (P04062 whole entry, looked up): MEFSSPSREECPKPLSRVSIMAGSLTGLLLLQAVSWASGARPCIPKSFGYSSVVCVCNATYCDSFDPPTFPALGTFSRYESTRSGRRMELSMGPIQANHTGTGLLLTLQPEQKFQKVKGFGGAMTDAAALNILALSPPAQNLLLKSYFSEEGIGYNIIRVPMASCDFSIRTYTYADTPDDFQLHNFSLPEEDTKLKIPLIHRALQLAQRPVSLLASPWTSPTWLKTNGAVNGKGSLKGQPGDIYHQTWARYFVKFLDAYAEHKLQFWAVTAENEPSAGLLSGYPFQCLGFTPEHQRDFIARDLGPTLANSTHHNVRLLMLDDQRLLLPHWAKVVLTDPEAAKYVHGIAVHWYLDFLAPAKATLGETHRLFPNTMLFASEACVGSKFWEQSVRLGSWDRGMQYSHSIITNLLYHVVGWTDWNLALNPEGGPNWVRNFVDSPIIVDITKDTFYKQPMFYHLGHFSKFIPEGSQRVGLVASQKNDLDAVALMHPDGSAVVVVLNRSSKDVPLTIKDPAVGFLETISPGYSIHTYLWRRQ
Sequence of Cytochrome P450 3A4 (Homo sapiens) (P08684 whole entry, looked up): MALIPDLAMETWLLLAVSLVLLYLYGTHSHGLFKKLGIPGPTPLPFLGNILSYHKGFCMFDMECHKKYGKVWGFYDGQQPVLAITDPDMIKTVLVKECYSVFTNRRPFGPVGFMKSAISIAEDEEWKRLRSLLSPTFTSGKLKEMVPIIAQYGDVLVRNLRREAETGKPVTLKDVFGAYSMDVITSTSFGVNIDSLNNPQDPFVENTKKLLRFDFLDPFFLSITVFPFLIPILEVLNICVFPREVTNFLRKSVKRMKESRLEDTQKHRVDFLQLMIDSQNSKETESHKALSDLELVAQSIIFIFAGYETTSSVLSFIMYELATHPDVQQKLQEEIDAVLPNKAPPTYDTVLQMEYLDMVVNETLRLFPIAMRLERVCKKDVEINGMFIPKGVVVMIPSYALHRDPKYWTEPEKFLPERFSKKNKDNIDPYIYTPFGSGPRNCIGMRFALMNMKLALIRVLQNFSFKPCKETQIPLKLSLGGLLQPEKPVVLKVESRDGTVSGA
Sequence of Cytochrome P450 1A2 (Homo sapiens) (P05177 whole entry, looked up): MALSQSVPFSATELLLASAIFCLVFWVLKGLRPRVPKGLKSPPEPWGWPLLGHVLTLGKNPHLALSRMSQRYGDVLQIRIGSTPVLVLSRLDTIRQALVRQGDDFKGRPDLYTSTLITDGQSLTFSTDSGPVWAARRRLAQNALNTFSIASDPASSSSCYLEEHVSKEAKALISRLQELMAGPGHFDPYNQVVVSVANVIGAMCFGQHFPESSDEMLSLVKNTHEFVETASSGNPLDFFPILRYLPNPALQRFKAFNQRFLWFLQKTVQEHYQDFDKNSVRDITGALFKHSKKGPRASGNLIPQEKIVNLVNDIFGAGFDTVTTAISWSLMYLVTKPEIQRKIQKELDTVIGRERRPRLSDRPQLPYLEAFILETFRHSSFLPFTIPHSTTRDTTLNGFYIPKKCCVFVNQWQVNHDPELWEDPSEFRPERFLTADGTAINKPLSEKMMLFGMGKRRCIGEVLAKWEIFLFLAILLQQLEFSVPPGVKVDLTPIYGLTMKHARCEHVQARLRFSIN
Sequence of Glucocorticoid receptor (Homo sapiens) (P04150 whole entry, looked up, the tested form may be a part): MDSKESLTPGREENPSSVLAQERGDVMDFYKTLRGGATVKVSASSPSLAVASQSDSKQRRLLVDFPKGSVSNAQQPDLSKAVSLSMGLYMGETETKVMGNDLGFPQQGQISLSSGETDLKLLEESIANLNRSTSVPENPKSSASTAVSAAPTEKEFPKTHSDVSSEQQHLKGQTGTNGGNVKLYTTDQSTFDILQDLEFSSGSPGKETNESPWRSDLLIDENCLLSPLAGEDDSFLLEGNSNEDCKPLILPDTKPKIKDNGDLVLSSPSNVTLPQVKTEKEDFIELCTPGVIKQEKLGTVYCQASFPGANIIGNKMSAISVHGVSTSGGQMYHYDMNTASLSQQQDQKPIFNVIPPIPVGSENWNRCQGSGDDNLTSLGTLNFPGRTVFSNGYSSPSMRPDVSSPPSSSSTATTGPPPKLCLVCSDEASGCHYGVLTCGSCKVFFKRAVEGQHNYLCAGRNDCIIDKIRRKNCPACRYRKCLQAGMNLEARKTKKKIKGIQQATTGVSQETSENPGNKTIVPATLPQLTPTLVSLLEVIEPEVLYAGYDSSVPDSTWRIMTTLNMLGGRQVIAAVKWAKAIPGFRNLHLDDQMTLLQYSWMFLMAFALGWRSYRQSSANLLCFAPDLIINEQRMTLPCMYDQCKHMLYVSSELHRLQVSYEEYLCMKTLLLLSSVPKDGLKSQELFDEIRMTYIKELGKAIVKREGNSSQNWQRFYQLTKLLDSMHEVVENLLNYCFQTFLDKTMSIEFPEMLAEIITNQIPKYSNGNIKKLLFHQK
Sequence of Dual specificity protein kinase CLK4 (Homo sapiens) (Q9HAZ1 whole entry, looked up): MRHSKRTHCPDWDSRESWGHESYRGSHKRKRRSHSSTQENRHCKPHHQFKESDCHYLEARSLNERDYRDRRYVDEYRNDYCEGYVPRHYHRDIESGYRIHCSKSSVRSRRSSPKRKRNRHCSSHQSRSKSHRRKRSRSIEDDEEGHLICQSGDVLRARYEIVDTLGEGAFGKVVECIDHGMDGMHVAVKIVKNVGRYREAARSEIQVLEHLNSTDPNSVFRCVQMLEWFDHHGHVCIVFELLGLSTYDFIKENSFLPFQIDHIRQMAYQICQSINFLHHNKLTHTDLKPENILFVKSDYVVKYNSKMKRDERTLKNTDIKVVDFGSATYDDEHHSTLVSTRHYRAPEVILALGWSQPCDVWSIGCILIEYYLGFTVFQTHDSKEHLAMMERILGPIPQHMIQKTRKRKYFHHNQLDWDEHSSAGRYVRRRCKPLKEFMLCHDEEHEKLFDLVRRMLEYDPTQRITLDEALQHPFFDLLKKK
Sequence of 3',5'-cyclic-AMP phosphodiesterase 4B (Homo sapiens) (Q07343 whole entry, looked up): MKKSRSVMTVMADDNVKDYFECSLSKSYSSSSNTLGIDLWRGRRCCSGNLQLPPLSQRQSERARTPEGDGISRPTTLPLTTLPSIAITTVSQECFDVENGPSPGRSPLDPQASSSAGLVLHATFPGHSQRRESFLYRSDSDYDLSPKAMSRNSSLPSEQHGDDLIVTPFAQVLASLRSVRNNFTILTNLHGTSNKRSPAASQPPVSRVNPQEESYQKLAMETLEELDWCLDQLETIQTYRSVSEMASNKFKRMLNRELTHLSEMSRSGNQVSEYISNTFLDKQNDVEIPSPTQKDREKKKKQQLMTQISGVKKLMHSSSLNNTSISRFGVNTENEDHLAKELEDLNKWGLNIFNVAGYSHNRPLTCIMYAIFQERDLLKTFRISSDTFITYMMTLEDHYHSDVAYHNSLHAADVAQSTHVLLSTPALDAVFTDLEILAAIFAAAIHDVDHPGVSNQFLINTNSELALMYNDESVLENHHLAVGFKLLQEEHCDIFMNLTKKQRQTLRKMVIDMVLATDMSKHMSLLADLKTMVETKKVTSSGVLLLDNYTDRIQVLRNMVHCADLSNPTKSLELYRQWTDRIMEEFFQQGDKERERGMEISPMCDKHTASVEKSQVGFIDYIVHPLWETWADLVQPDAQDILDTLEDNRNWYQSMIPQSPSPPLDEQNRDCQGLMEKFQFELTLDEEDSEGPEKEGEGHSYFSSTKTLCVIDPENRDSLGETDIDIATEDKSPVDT

For the compound `Cc1cnc(CNc2nc(-c3c(C)noc3C)nc3ccccc23)cn1`, the Potency in assay [1] was over 11.4 µM; in [5] it was over 46 µM; in assay [6], over 46 µM. Besides, the figures for the activity change, negative = inhibition in assay [2] and in [3] were 9.21% and 15%, respectively. Moreover, the activity, negative = inhibition in [4] was -4.92%. Moreover, the Potency result in assay [7], in assay [8], in [9], in assay [10] and in assay [11] was “inactive” each time. In addition, in assay [12], the outcome was inactive.
Regarding `COc1ccccc1CNc1ccnc(-c2ccccc2CN(C)C)n1`, the Potency is over 11.4 µM in assay [1], over 46 µM in assay [5] and over 46 µM in [6]. Moreover, the activity change, negative = inhibition was -7.71% in assay [2] and -25.2% in assay [3]. The activity, negative = inhibition in assay [4] is 3.25%. Further, the Potency entry in assay [7], in assay [8], in [9], in assay [10] and in assay [11] was “inactive” in each case. Further, in [12], the result was inactive.
Regarding `COc1cccc(Cn2c(=O)c(-c3cn(C)c4ccccc34)nc3cnc(N4CCOCC4)nc32)c1`, the values for the Potency in assay [1], in assay [5] and in assay [6] were over 11.4 µM, over 9.22 µM and over 46 µM, respectively. Besides, the activity change, negative = inhibition is 5% in assay [2] and 7.78% in assay [3]. Further, the activity, negative = inhibition in [4] was 10.6%. The Potency result in assay [7], in assay [13], in assay [8], in [9], in assay [10] and in assay [11] was “inactive” each time. For the same compound, the result in assay [12] was inactive.
As to `FC(F)(F)c1ccccc1-c1cncnc1NCc1cccs1`, the Potency in assay [1] was over 11.4 µM; in assay [14] it was 20 µM (active); in assay [5], over 46 µM; in assay [6], over 46 µM; in assay [15] it was 0.251 µM (active). Moreover, in assay [2], the activity change, negative = inhibition was 10.5%. For the same compound, in assay [4], the activity, negative = inhibition was -1.4%. In addition, the Potency entry in [7], in assay [16], in assay [8], in [9], in [10] and in assay [11] was “inactive” each time. Further, the outcome in assay [12] was inactive.
As to `CN(C)c1ncc2nc(CCc3ccccc3)c(=O)n(C3CC3)c2n1`, the Potency is over 11.4 µM in assay [1], 3.16 µM (active) in assay [14], over 9.22 µM in [5] and over 46 µM in assay [6]. Further, the activity change, negative = inhibition in [2] is 1.45%. Moreover, the activity, negative = inhibition in assay [4] was -4.87%. The Potency entry in assay [7], in assay [16], in assay [8], in [9], in assay [10] and in [11] was “inactive” in each case. The result in assay [12] was inactive.
For `CCNc1ncc2nc(-c3cccs3)c(=O)n(Cc3cccs3)c2n1`, the Potency in assay [1] was over 11.4 µM; in assay [14] it was 1.26 µM (active); in assay [5], over 9.22 µM; in assay [6], over 46 µM; in assay [15] it was 6.31 µM (active). Besides, the activity change, negative = inhibition in [2] is 9.95%. Moreover, the Potency result in assay [7], in [16], in assay [8], in assay [9], in assay [10] and in assay [11] was “inactive” each time. In [12], the outcome was inactive.
Regarding `Cn1c(=O)c(-c2cc(F)cc(F)c2)nc2cnc(Nc3ccccc3)nc21`, the Potency in assay [1] was over 11.4 µM; in assay [5], over 9.22 µM; in assay [6], over 46 µM. For the same compound, the activity change, negative = inhibition in assay [2] was -3.31%; in assay [3], 6.94%. Further, the activity, negative = inhibition in assay [4] is 4.13%. For the same compound, the Potency result in assay [7], in [13], in assay [8], in assay [9], in [10] and in assay [11] was “inactive” in each case. In addition, the result in assay [12] was inactive.
